Inconclusive results are not listed. Active and inactive are the calls of the source. Calls come from the whole dose curve; as a rule, active = well fitted curve in the direction sought with a large enough effect; inconclusive = small, poorly fitted or top-dose-only effect, or another doubt; inactive = no such curve, though single readings can be large; an effect the other way counts as inactive or inconclusive.
Columns and labels:
[1] = Cellular Toxicity (caspase-3) Mesangial (AID 660); settings: mesangial cells, normalized: DMSO 0%, 100 µM tamoxifen 100%; at 91.7 µM (top of the series);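 note: combined caspase 3 and 7 activity read by Caspase-Glo luminescence; cells exposed to compound for 16 h before the caspase read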
Procedure, shortened: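 AC50 values come from Hill-equation fits of caspase 3/7 activation, measured as Caspase-Glo luminescence in human glomerular mesangial cells exposed to compound for 16 h at 37 °C; 100% set by 100 uM tamoxifen.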

[2] = Cellular Toxicity (caspase-3) SK-N-SH (AID 661);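 note: 0% = DMSO basal and 100% = 10 µM staurosporine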
Procedure, shortened: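 Apoptosis readout in SK-N-SH neuroblastoma: Caspase-Glo 3/7 luminescence following 16 hr treatment in complete culture medium. Normalization used DMSO and 10 uM staurosporine controls.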

[3] = Cellular Toxicity (caspase-3) H-4-II-E (AID 663); settings: H-4-II-E rat hepatoma, scaled: DMSO 0%, 100 µM tamoxifen 100%; at 92.2 µM (top of the series)
Procedure, shortened: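 H-4-II-E rat hepatoma, 1500 cells/well, 5 hr settle at 37 °C; compound 16 hr, 37 °C, complete medium; Caspase-Glo 3/7, 20 min RT; luminescence. DMSO = 0%, 100 uM tamoxifen = 100%; Hill-equation AC50.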

[4] = Cellular Toxicity (caspase-3) Hek293 (AID 664); settings: HEK293 caspase-3 activation, DMSO = 0%, 100 µM tamoxifen = 100%; at 92.2 µM (top of the series);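 note: cells exposed to compound for 16 h at 37 °C before readout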
Procedure, shortened: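 Apoptosis readout: Caspase-Glo 3/7 signal in human HEK293 cells following 16-hour compound incubation. Responses scaled between DMSO baseline and 100 uM tamoxifen.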

[5] = Cellular Toxicity (caspase-3) N2a (AID 665);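 note: compound exposure lasted 16 h at 37 °C before readout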
Procedure, shortened: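 Concentration-response qHTS: compound-induced caspase-3/7 luminescence in N2a cells (16 h, 37 °C), relative to DMSO and 10 uM staurosporine controls; AC50 obtained using the standard Hill equation.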

[6] = Cellular Toxicity (caspase-3) Renal Proximal Tubule (AID 667); settings: Potency: caspase-3 activation;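 note: cells exposed to compound for 16 hours at 37 °C before detection; 0% = DMSO basal and 100% = 10 µM staurosporine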
Procedure, shortened: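 Freshly isolated primary rat kidney proximal tubule cells, 1000/well, treated 16 hr at 37 °C, then Caspase-Glo 3/7 luminescence after 1 hr. Normalized to DMSO and 10 uM staurosporine; AC50 from Hill fit.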

[7] = biological target: Cytochrome P450 3A4 (Homo sapiens) (UniProt P08684); assay: qHTS Assay for Inhibitors and Substrates of Cytochrome P450 3A4 (AID 884); note: nearly all actives have a fitted effect of over 50% in size; note: potency is the fitted concentration of half-maximal effect
Cytochrome P450 3A4 (Homo sapiens), sequence (P08684 whole entry, looked up): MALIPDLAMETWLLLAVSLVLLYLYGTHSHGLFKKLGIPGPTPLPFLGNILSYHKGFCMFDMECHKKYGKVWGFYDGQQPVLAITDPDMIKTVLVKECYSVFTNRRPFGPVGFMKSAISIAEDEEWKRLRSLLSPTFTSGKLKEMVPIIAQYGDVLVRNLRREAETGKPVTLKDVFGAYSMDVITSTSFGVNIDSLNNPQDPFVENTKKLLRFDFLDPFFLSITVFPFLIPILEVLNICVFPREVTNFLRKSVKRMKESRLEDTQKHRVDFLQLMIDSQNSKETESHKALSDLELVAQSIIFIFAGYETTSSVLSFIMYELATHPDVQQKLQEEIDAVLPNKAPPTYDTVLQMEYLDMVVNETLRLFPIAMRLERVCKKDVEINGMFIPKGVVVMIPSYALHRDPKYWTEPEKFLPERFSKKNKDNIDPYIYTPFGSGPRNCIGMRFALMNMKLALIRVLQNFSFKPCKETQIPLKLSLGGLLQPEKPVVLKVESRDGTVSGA
Procedure, shortened: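 Luminescent readout of luciferin produced by CYP3A4 (20 nM) dealkylation of Luciferin-PPXE, 25 uM (its KM). NADPH-driven reaction ran 60 min at RT after 10 min compound preincubation; data scaled to 57 uM ketoconazole as 100% inhibition.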

[8] = Cell Viability - LYMP2-001 (AID 921);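 note: 0% = DMSO only and full inhibition = tetraoctylammonium bromide control wells; nearly all actives have a fitted effect of over 70% in size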
Procedure, shortened: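 Human lymphoblastoid LYMP2-001 cells, 2500 per well, in complete medium, treated 24 h at 37 C. Viability from cellular ATP by CellTiter-Glo luminescence; AC50 from Hill-equation fits of qHTS concentration-response.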

[9] = MultiTox-Fluor Cytotoxicity Assay - LYMP1-001 - Dead Cells (AID 946);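 note: 0% = DMSO and 100% = tetraoctylammonium bromide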
Procedure, shortened: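 In this qHTS, 15 uM tetraoctylammonium bromide defined 100% and DMSO defined basal activity. Lymphoblastoid cells (LYMP1-001, 2500 per well) received compound for 16 hr at 37 C before a fluorogenic dead-cell substrate readout at 485/520 nm.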

[10] = MultiTox-Fluor Cytotoxicity Assay - LYMP1-001 - Live Cells (AID 947);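 note: 0% = DMSO only and full inhibition = tetraoctylammonium bromide control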
[11] = Cell Viability - LYMP1-002 - Assay at 16 hr (AID 948);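 note: 0% = DMSO alone and full effect = 92 µM tetraoctylammonium bromide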
Procedure, shortened: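 LYMP1-002 human lymphoblastoid cells, 2500/well, were treated with compounds for 16 hr at 37 C in complete medium. Viability was read as intracellular ATP by CellTiter-Glo luminescence, and AC50 was derived from a Hill fit to concentration-response data.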

[12] = MultiTox-Fluor Cytotoxicity Assay - LYMP1-002 - Live Cells (AID 955); note: % is set by controls: 0 for no effect and ±100 for the full control effect
Procedure, shortened: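 In this qHTS viability format, lymphoblastoid cells (LYMP1-002, human) received compound for 16 hr at 37 C. Fluorogenic GF-AFC cleavage by viable cells was detected at 405/510 nm after 1 h at room temperature.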

[13] = MultiTox-Fluor Cytotoxicity Assay - LYMP1-002 - Dead Cells (AID 960);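 note: 0% = DMSO and 100% = tetraoctylammonium bromide; nearly all actives have a fitted effect of over 60% in size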
Procedure, shortened: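 Concentration-dependent increases in membrane-leaked protease activity are quantified in LYMP1-002 cells after 16 hr treatment; values are normalized against DMSO and tetraoctylammonium bromide (15 uM) controls and AC50 derived by Hill modeling.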

[14] = MultiTox-Fluor Cytotoxicity Assay - LYMP1-003 - Dead Cells (AID 961);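 note: 0% = DMSO and 100% = tetraoctylammonium bromide; nearly all actives have a fitted effect of over 70% in size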
Procedure, shortened: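 Acute toxicity is scored as increased dead-cell protease activity in human lymphoblastoid LYMP1-003 cells after 16 h compound exposure in complete culture medium. Activity is normalized to DMSO basal and 15 uM tetraoctylammonium bromide as full response.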

[15] = MultiTox-Fluor Cytotoxicity Assay - LYMP1-003 - Live Cells (AID 962);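 note: 0% = DMSO only and full loss = 92 µM tetraoctylammonium bromide; cytotoxic hits lower the live-cell protease signal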
Procedure, shortened: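 Human lymphoblastoid line LYMP1-003 in complete culture medium, treated 16 hr with titrated compounds. Viable cells quantified via cell-permeant GF-AFC substrate fluorescence; AC50 derived by Hill fitting.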

[16] = Cell Viability - LYMP1-003 - Assay at 24 hr (AID 963);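 note: plate controls were DMSO only for no effect and tetraoctylammonium bromide positive control for full effect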
Procedure, shortened: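 The lymphoblastoid line was treated with titrated compounds for 24 hours, and viable cell number estimated from luciferase-based ATP luminescence.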

[17] = Cell Viability - LYMP1-003 - Assay at 40 hr (AID 964); note: % is set by controls: 0 for no effect and ±100 for the full control effect; nearly all actives have a fitted effect of over 60% in size
Procedure, shortened: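 Acute toxicity is scored as a concentration-dependent loss of intracellular ATP in LYMP1-003 cells (2500/well, complete medium) after 40 hr at 37 C, measured by CellTiter-Glo luminescence; AC50 values derive from standard Hill modelling.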

[18] = Cell Viability - LYMP2-003 (AID 965);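 note: cells exposed to compounds for 24 h before reading; 0% = DMSO only and full effect = 92 µM tetraoctylammonium bromide; nearly all actives have a fitted effect of over 50% in size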
Procedure, shortened: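 Human lymphoblastoid LYMP2-003 cells, 2500/well, exposed to compounds for 24 h at 37 C in complete medium. Viability read as intracellular ATP by CellTiter-Glo luminescence; AC50 from Hill-equation fits of qHTS concentration-response data.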

[19] = Cellular Toxicity (caspase-3) NIH 3T3 (AID 666);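 note: caspase signal read after 16 h compound exposure; 0% = DMSO basal and 100% = 100 µM tamoxifen stimulation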
Procedure, shortened: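 Activity: caspase-3/7 induction, NIH 3T3 cells, 16 hr treatment at 37°C, luminescent Caspase-Glo detection; AC50 via Hill equation.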

[20] = biological target: Cytochrome P450 3A4 (Homo sapiens) (UniProt P08684); assay: qHTS Assay for Activators of Cytochrome P450 3A4 (AID 885); note: nearly all actives have a fitted effect of over 65% in size
Procedure, shortened: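 Using 20nM recombinant human CYP3A4 in potassium phosphate (200mM), substrate Luciferin-PPXE at 25uM, luminescent luciferin detection followed a 60-min RT NADPH reaction; data scaled to 57 uM ketoconazole.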

O=P(O)(OCc1ccccc1)OCc1ccccc1
inactive: caspase-3 activation [1] -0.354% | outcome [2] | caspase-3 activation [3] 1.06% | caspase-3 activation [4] -1.18% | outcome [5] | Potency [6] | Potency [7] | Potency [8] | outcome [9] | outcome [10] | outcome [11] | outcome [12] | outcome [13] | Potency [14] | Potency [15] | Potency [16] | Potency [17] | Potency [18]

Cc1ccc2cccnc2c1
inactive: caspase-3 activation [1] 0.42% | outcome [2] | caspase-3 activation [3] -0.588% | caspase-3 activation [4] 5.55% | outcome [5] | Potency [6] | Potency [7] | outcome [9] | outcome [10] | outcome [11] | Potency [14] | Potency [15] | Potency [16] | Potency [17] | Potency [18]

[O-]/[N+](=N\O)c1ccccc1
inactive: caspase-3 activation [1] -1.07% | outcome [2] | caspase-3 activation [3] -1.1% | caspase-3 activation [4] 2.95% | outcome [5] | outcome [19] | Potency [6] | Potency [8] | outcome [9] | outcome [10] | outcome [11] | outcome [12] | Potency [14] | Potency [16] | Potency [17] | Potency [18]

BrC/C=C/CBr
inactive: caspase-3 activation [1] -0.978% | outcome [2] | caspase-3 activation [3] 0.954% | caspase-3 activation [4] 2.1% | outcome [5] | Potency [6] | Potency [7] | Potency [8] | outcome [9] | outcome [10] | outcome [11] | outcome [12] | outcome [13] | Potency [14] | Potency [15] | Potency [16] | Potency [17] | Potency [18]

Cc1cccc2cccnc12
inactive: caspase-3 activation [1] -0.268% | outcome [2] | caspase-3 activation [3] 0.865% | caspase-3 activation [4] -1.22% | outcome [5] | Potency [6] | Potency [7] | Potency [8] | outcome [9] | outcome [10] | outcome [11] | outcome [12] | outcome [13] | Potency [14] | Potency [15] | Potency [16] | Potency [18]

Cc1ccc2c(c1[N+](=O)[O-])C(=O)c1ccccc1C2=O
active: Potency [7] 12.6 µM
inactive: caspase-3 activation [1] -0.888% | outcome [2] | caspase-3 activation [3] -1.7% | caspase-3 activation [4] -1.55% | outcome [5] | Potency [6] | outcome [20] | Potency [8] | outcome [9] | outcome [11] | outcome [12] | Potency [14] | Potency [16] | Potency [17] | Potency [18]

Cc1ccc(Cl)cc1N
inactive: caspase-3 activation [1] -0.617% | outcome [2] | caspase-3 activation [3] -0.363% | caspase-3 activation [4] -3.36% | outcome [5] | Potency [6] | outcome [20] | outcome [9] | outcome [10] | outcome [11] | outcome [12] | outcome [13] | Potency [14] | Potency [15] | Potency [16] | Potency [17] | Potency [18]

C[C@@H]1CC2(OC3C[C@@]4(C)C5=CC[C@H]6C(C)(C)C(O[C@@H]7OC[C@@H](O)[C@H](O)[C@H]7O)CC[C@@]67C[C@@]57CC[C@]4(C)C31)OC(O)C1(C)OC21 (stereo not given in full)
inactive: caspase-3 activation [1] -0.636% | outcome [2] | caspase-3 activation [3] 1.92% | caspase-3 activation [4] 2.55% | outcome [5] | Potency [6] | outcome [20] | Potency [8] | outcome [9] | outcome [10] | outcome [11] | outcome [12] | Potency [14] | Potency [15] | Potency [16] | Potency [17] | Potency [18]

Cc1cc(C)c(N)cc1C
inactive: caspase-3 activation [1] -0.153% | outcome [2] | caspase-3 activation [3] -1.64% | caspase-3 activation [4] 2.78% | outcome [5] | outcome [19] | Potency [6] | Potency [8] | outcome [9] | outcome [10] | outcome [11] | outcome [12] | outcome [13] | Potency [14] | Potency [15] | Potency [16] | Potency [17] | Potency [18]

NC=O
inactive: caspase-3 activation [1] -0.458% | outcome [2] | caspase-3 activation [3] 0.414% | caspase-3 activation [4] -1.11% | outcome [5] | Potency [6] | Potency [7] | Potency [8] | outcome [9] | outcome [10] | outcome [11] | outcome [12] | outcome [13] | Potency [14] | Potency [15] | Potency [16] | Potency [17] | Potency [18]

O=C1C=CCCC1
inactive: caspase-3 activation [1] -1.96% | outcome [2] | caspase-3 activation [3] 0.0441% | caspase-3 activation [4] 3.14% | outcome [5] | Potency [6] | Potency [7] | Potency [8] | outcome [9] | outcome [10] | outcome [11] | outcome [12] | outcome [13] | Potency [14] | Potency [15] | Potency [16] | Potency [17] | Potency [18]

C[C@@H]1O[C@@H](O[C@@H]2[C@@H](O)[C@H](OCCc3ccc(O)c(O)c3)O[C@H](CO[C@@H]3O[C@H](CO)[C@@H](O)[C@H](O)[C@H]3O)[C@H]2OC(=O)/C=C/c2ccc(O)c(O)c2)[C@H](O)[C@H](O)[C@H]1O
inactive: caspase-3 activation [1] -1.14% | outcome [2] | caspase-3 activation [3] -0.514% | caspase-3 activation [4] -1.55% | outcome [5] | outcome [19] | Potency [6] | outcome [20] | Potency [8] | outcome [9] | outcome [10] | outcome [13] | Potency [14] | Potency [15] | Potency [16] | Potency [18]

C/C=C1\CC2C=CC1C2 (stereo not given)
inactive: caspase-3 activation [1] -0.567% | outcome [2] | caspase-3 activation [3] 0.51% | caspase-3 activation [4] -0.412% | outcome [5] | Potency [6] | Potency [7] | Potency [8] | outcome [9] | outcome [10] | outcome [11] | outcome [12] | outcome [13] | Potency [14] | Potency [15] | Potency [16] | Potency [18]

CCC=O
inactive: caspase-3 activation [1] -0.374% | outcome [2] | caspase-3 activation [3] 0.94% | caspase-3 activation [4] 1.43% | outcome [5] | Potency [6] | Potency [7] | outcome [9] | outcome [10] | outcome [12] | outcome [13] | Potency [14] | Potency [15] | Potency [16] | Potency [17] | Potency [18]

CC(C)N(C)C
inactive: caspase-3 activation [1] 0.455% | outcome [2] | caspase-3 activation [3] 0.576% | caspase-3 activation [4] 1.04% | outcome [5] | Potency [6] | Potency [7] | Potency [8] | outcome [9] | outcome [10] | outcome [11] | outcome [12] | outcome [13] | Potency [14] | Potency [15] | Potency [16] | Potency [17] | Potency [18]

Source: PubChem BioAssay (NCATS)
